# Bioassay records as filed in PubChem BioAssay.
# HEK cytotox: kills HEK 293 cells | 94,000 compounds, 6.6% hits | Potency, µM (highest dose often 115 µM), without a hit: top-dose activity change, negative = cytotoxicity, actives largely listed as inhibitors | HEK 293 viability, ATP luminescence (CellTiter-Glo), 48-72 h | AID 1345083; active = well fitted curve in the direction sought with a large enough effect; inconclusive = small, poorly fitted or top-dose-only effect, or another doubt; inactive = no such curve, though single readings can be large; an effect the other way counts as inactive or inconclusive; also: % is scaled to controls: 0 for no effect and ±100 for the full control effect; nearly all actives have a fitted effect of over 60% in size
#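 HEK 293 seeded at 250 cells/well receive compound via pintool. After 48 or 72 hr at 37 degree Celsius, 5% CO2 and 95% humidity, CellTiter-Glo is dispensed and luminescence read following 10 min at room temperature.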
# Luciferase inh: blocks purified firefly luciferase enzyme activity. P08659. purified P. pyralis luciferase, luminescence, biochemical. Potency, µM (titrated, usually from 115 µM), most hits filed as inhibitors. 76,000 compounds, 2.5% hits. AID 1347043; active = well fitted curve in the direction sought with a large enough effect; inconclusive = small, poorly fitted or top-dose-only effect, or another doubt; inactive = no such curve, though single readings can be large; an effect the other way counts as inactive or inconclusive; also: % is scaled to controls: 0 for no effect and ±100 for the full control effect; nearly all actives have a fitted effect of over 65% in size
#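 Purified 10nM P. pyralis luciferase with 10uM D-luciferin and 10uM ATP in 50mM Tris acetate pH 7.5, 10mM Mg acetate, 0.01% Tween-20, 0.05% BSA. qHTS titration; luminescence read by CCD imager.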
# NPR1 antag: blocks ANP-stimulated signaling of human Npr1 receptor. HEK293 hNpr1 GloSensor cGMP, ANP-stimulated luminescence. Potency, µM (doses to about 46.3 µM), without a hit: at the highest dose activity change, negative = inhibition, most hits filed as inhibitors. 76,000 compounds, 1.6% hits. AID 1347048; also: % is scaled to controls: 0 for no effect and ±100 for the full control effect; nearly all actives have a fitted effect of over 60% in size
#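 Compound pre-incubated 30 min at room temperature on GloSensor-loaded HEK293 cells stably carrying hNpr1 and the pGS-40F cGMP biosensor. Stimulation uses hNppA at 0.1 nM final; luminescence is taken at baseline and 20 min post-agonist.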
# NIH3T3 tox: kills NIH 3T3 cells | NIH 3T3 viability, CellTiter-Glo ATP luminescence, 48-72 h | Potency, µM (titrated, usually from 96.7 µM), inactives show at the top dose activity change, negative = cytotoxicity, hits mostly inhibitors | 94,000 compounds, 4.3% hits | AID 1345082; active = well fitted curve in the direction sought with a large enough effect; inconclusive = small, poorly fitted or top-dose-only effect, or another doubt; inactive = no such curve, though single readings can be large; an effect the other way counts as inactive or inconclusive; also: % is scaled to controls: 0 for no effect and ±100 for the full control effect; nearly all actives have a fitted effect of over 55% in size
#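 NIH 3T3 cells at 400 cells/well received 23 nL of compound by pintool and were incubated 48 or 72 h at 37 °C. Viability was read as ATP-coupled CellTiter-Glo luminescence.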
# Npr1 antag conf: confirmation of human Npr1 natriuretic peptide receptor antagonists. shares compounds with NPR1 antag. HEK293 hNpr1 cGMP GloSensor luminescence, ANP-stimulated. Potency, µM (series often up to 57.6 µM), for inactives: at the highest dose activity change, negative = inhibition, actives largely listed as inhibitors. 1,400 compounds, 76% hits. AID 1347044; also: nearly all actives have a fitted effect of over 70% in size
# NPR2 antag: antagonizes human Npr2, subtype selectivity check | shares compounds with NPR1 antag | HEK293 hNpr2 GloSensor cGMP luminescence, CNP-stimulated | Potency, µM (top dose mostly 57.6 µM), inactives show top-dose activity change, negative = inhibition, hits mostly inhibitors | 1,400 compounds, 67% hits | AID 1347046; also: nearly all actives have a fitted effect of over 70% in size
# Target sequence (P20594 whole entry, looked up): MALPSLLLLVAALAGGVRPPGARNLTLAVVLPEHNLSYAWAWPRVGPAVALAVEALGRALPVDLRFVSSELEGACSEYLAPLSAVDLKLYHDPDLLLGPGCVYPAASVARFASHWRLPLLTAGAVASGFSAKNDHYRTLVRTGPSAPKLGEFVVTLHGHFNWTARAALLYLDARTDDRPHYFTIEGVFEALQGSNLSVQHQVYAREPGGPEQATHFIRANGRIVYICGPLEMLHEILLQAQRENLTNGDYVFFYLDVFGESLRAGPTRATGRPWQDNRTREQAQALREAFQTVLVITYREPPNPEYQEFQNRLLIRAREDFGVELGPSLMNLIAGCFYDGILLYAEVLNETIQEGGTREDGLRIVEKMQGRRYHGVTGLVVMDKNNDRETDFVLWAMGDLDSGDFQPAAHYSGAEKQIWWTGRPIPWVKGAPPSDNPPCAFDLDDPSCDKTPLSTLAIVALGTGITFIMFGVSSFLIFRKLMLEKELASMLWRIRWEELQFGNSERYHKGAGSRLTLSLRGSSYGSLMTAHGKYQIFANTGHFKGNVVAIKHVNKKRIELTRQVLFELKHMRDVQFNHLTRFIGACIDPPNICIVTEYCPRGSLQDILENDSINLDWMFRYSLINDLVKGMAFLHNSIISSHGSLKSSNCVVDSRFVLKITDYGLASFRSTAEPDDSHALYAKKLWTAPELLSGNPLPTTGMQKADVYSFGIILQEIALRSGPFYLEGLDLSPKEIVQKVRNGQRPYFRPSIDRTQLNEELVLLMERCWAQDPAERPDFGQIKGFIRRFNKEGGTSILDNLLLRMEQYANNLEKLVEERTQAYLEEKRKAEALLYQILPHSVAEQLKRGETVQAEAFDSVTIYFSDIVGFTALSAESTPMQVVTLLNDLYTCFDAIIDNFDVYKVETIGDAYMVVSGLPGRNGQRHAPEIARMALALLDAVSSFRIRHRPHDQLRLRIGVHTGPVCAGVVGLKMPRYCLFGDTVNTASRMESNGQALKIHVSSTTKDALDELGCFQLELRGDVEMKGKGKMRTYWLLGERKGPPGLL
# FLuc inh counter: counter-screen for Npr1 antagonists: firefly luciferase inhibitors; shares compounds with NPR1 antag; purified FLuc enzyme, luminescence, Km substrate; Potency, µM (titrated, usually from 57.6 µM), inactives show at the top dose activity change, negative = inhibition, hits mostly inhibitors; 1,400 compounds, 0.7% hits; AID 1347047; active = well fitted curve in the direction sought with a large enough effect; inconclusive = small, poorly fitted or top-dose-only effect, or another doubt; inactive = no such curve, though single readings can be large; an effect the other way counts as inactive or inconclusive; also: series mostly up to about 58 µM; 0% is about no effect
# GloSensor ctrl: counter-screen for Npr1 antagonists: GloSensor control cell line; shares compounds with NPR1 antag; HEK293 GloSensor cGMP, SNP-stimulated, luminescence; Potency, µM (series often up to 57.6 µM), inactives show at the highest dose activity change, negative = inhibition, actives largely listed as inhibitors; 1,400 compounds, 69% hits; AID 1347051; also: % is scaled to controls: 0 for no effect and ±100 for the full control effect; nearly all actives have a fitted effect of over 70% in size
# * marks the source's active call; other numbers are inactive results; i = inactive; ? = inconclusive; . = no result given; [ ] = remark or other dose. Sampled rows, rich in hits. Any-hit rate of the full collection: about 11%. Unless noted, calls follow the shape of the full dose curve. Potency is read from the fitted curve at half-maximal effect.
SMILES,HEK cytotox,Luciferase inh,NPR1 antag,NIH3T3 tox,Npr1 antag conf,NPR2 antag,FLuc inh counter,GloSensor ctrl
COc1ccc(C(=O)NCCc2noc(-c3ccccc3)n2)cc1F,?,i,?,?,?,-17%,1%,7%
O=C(C[C@@H]1CCNC[C@@H]1Cc1cc(-c2ccccc2)on1)NCc1cccnc1,-15%[172 µM],i,2%[70.6 µM],3%[174 µM],.,.,.,.
COc1cccc(-c2ccc(C(=O)NCCNC(=O)Nc3ccc(C)c(F)c3)cc2)c1,-7%,.,.,-23%,.,.,.,.
Cc1nn(-c2ccccc2)c2c1C(C(C)C)N(C1CCCN([S+](C)(=O)[O-])C1)C2=O (centres undefined),?,.,.,-8%,.,.,.,.
COC(=O)N1CCc2nc(C(C)C)nc(-c3ccc(OC)cc3)c2CC1,?,i,0%,-2%,.,.,.,.
Cc1ccccc1C(=O)N1CCC2(CC1)N=C(c1ccc(Br)cc1)NO2,?,i,14µM*,?,27µM*,24µM*,2%,24µM*
O=C(NC1CC1)c1cc(-c2ccccc2F)cc2c1OCCN2Cc1cccnc1,100µM*,i,-29%[70.6 µM],89µM*,?,?,2%[86.2 µM],8%[86.2 µM]
COc1ccc(Cn2c(C3CCN(C(=O)COc4cccc(C)c4)CC3)n[nH]c2=O)cc1,-3%,i,-2%,?,.,.,.,.
O=C(CCC1CCN(S(=O)(=O)c2ccc(F)cc2)CC1)NCc1nc2ccccc2[nH]1,?,i,11µM*,-44%,19µM*,22µM*,0%,15µM*
CN(Cc1ccncc1)Cc1ccc(-c2ccccc2)cc1,71µM*,i,?,?,22µM*,28µM*,-3%[86.2 µM],18µM*
O=C(c1cccc(Cl)c1)N1CCC(C(=O)N2CCC(N3CCCC3=O)CC2)CC1,-5%,.,.,-18%,.,.,.,.
COc1ccc(CN2CCOc3nc(-c4cccc(C(F)(F)F)c4)ncc3C2=O)cc1,?,i,32µM*,?,35µM*,35µM*,-6%[86.2 µM],40µM*
CC1=C(C(=O)OC(C)(C)C)C(c2ccc(Cl)cc2)N2C(CC(=O)N3CCCC3)=CSC2=N1 (centres undefined),?,i,-26%,?,.,.,.,.
COc1ccc(Cn2c3c(c(=O)n2Cc2ccccc2)CCN(C(=O)Cc2cccc(Cl)c2)C3)cc1,?,i,-7%,?,.,.,.,.
Cc1ccccc1-c1nn(-c2ccc(F)cc2F)cc1CN1CCCC1CCO (centres undefined),?,i,2%,-11%,.,.,.,.
CCCS(=O)(=O)N1CC(Oc2ccc(-c3noc(-c4cccnc4)n3)cc2)C1,?,i,14µM*,?,19µM*,17µM*,-19%,15µM*
CC(=O)Nc1ccc(S(=O)(=O)N[C@H]2CO[C@H]3[C@@H]2OC[C@@H]3n2nnnc2Oc2cccc(N(C)C)c2)cc1,-12%,i,6%,-16%,.,.,.,.
Cc1ncoc1C(=O)NCC(=O)N1CCCCCNC(=O)CC1c1ccccc1 (centres undefined),-11%,i,1%,-11%,.,.,.,.
O=C(NCc1cccs1)c1csc(N2CCN(c3ccccc3F)CC2)n1,?,i,-28%,?,?,?,-2%,?
O=C(COc1ccc(F)cc1)N1CCC(Oc2ccc(-c3noc(C4CC4)n3)cc2)C1 (centres undefined),?,i,11µM*,?,?,?,-2%,31µM*
Cc1nn(-c2ccccc2)c2c1C(C)N(C1CCCN(C(=O)N(C)C)C1)C2=O (centres undefined),?,.,.,-19%,.,.,.,.
O=C(NC1CCN(Cc2ccccc2)CC1)C1CN(C2CCCCC2)C(=O)N1 (centres undefined),?,.,.,-17%,.,.,.,.
O=C(c1ccncc1)N1CCC(Cc2nc(-c3ccccc3)n[nH]2)CC1,i,i,-1%,-2%,.,.,.,.
C=CCc1ccccc1OCCN(C)Cc1ncnn1CC,?,i,0%,-27%,.,.,.,.
CC(=O)NCCC(=O)N1Cc2ccccc2CC2(CCCN2CC2CCCCC2)C1 (centres undefined),-14%,.,.,-8%,.,.,.,.
SMILES,HEK cytotox,Luciferase inh,NPR1 antag,NIH3T3 tox,Npr1 antag conf,NPR2 antag,FLuc inh counter,GloSensor ctrl
Cc1ccc(C(=O)N2CCC(Cc3nc(-c4ccccc4)no3)CC2)c(C)c1,50µM*,i,6.3µM*,?,3.9µM*,5.4µM*,1%,3.9µM*
COCC1CN(C2CCC2)CC12CCN(C(=O)NCCc1ccccc1)CC2 (centres undefined),?,i,-23%,?,-13%,-15%,4%,-11%
COc1ccc(Cl)cc1NC(=O)Cn1c(N2CCC(C)CC2)nc(C)cc1=O,45µM*,i,11µM*,?,19µM*,19µM*,1%,15µM*
O=C(NCc1cc(F)ccc1F)c1csc(N2CCN(c3ccccc3F)CC2)n1,?,i,?,?,27µM*,?,2%,?
CC(C)(C)c1noc(-c2nnn3c2COC(c2ccc(Cl)cc2)C3)n1 (centres undefined),?,i,?,?,19µM*,?,3%,-2%
O=C(Nc1ccc(-c2cccc(F)c2)cc1)C1CCCN(C(=O)c2ccncc2)C1 (centres undefined),14µM*,i,7.1µM*,?,14µM*,15µM*,-15%,11µM*
c1ccc2oc([C@H]3CCN(C4CCCCC4)C3)nc2c1,-19%[230 µM],?,?,-25%[174 µM],.,.,.,.
Cc1nn2c(c1-c1ccccc1OCc1ccccc1)N(C(=O)COc1ccccc1C(N)=O)CCC2,?,i,7.1µM*,6.3µM*,17µM*,11µM*,0%,0%
COc1ccc(CN2C(=O)[C@@H]3C[C@@H](CN3C3CCC3)Oc3ccccc32)cc1,?,i,?,32µM*,-27%[86.2 µM],?,-19%[86.2 µM],0%[86.2 µM]
O=C(O)CCn1ncc2cc(OCC3CCN(C(=O)Cc4ccccc4)CC3)ccc21,-12%[172 µM],i,-1%[70.6 µM],?,.,.,.,.
CCN(Cc1cccc2cnccc12)CC1CCCN(CCc2cccc(F)c2)C1 (centres undefined),18µM*,i,?,40µM*,24µM*,19µM*,-2%,-1%
CC(=O)c1cccc(NC(=O)O[C@@H]2CO[C@H]3[C@@H]2OC[C@@H]3NC(=S)NC2CCCCC2)c1,?,i,18µM*,?,24µM*,24µM*,0%,?
